We go through 21 molecules from PubChem BioAssay AID651568 (National Center for Advancing Translational Sciences (NCATS), 2012).

The whole screen tested about 1,200 compounds, of which about 55 (5%) were called active. A call without a number means that no potency is given here. About 15% were inconclusive and are not listed. Calls follow the shape of the dose curve; as a rule, active = well fitted inhibition curve with a large enough effect; inconclusive = small, poorly fitted or top-dose-only effect; inactive = no such curve, though single readings can be large or run the other way. The sample as a whole holds a higher share of actives than the screen did.
Potency is read from the fitted curve at half-maximal effect.

The nature of the experiment: qHTS Assay to Find Inhibitors of Chronic Active B-Cell Receptor Signaling: Hit Validation in Renilla Reporter Assay. Also: nearly all actives have a fitted effect of over 70% in size. To be noted: TMD8 IkB-Renilla luciferase reporter, NF-kB signaling; series mostly up to 57.5 µM. An excerpt: Diffuse large B-cell lymphoma (DLBCL) is the most common category of non-Hodgkin lymphoma, with ~20,000 new cases per year in the United States. DLBCL should be regarded as a collection of different neoplasms. Microarray gene expression analysis has defined two principal types of DLBCL, named for their similarity to normal B cell stages or activation states: a germinal center B-cell (GCB) type, and an activated B-cell (ABC) type. In ABC-DLBCL, a constitutive high-level activity of the NF-kappaB family of transcription factors has been observed (1) and NF-kappaB target genes are more highly expressed in ABC primary tumors than in GCB tumors. Functional studies have shown a constitutive high-level activity of the IkappaB (inhibitor of kappa-B) kinase (IKK) complex. […] Further analysis of DLBCL primary tumors for NF-kappaB target gene expression imply that although CARD11 is required for constitutive IKK activity in all ABC-DLBCL lines, mutations in CARD11 may be the root cause of IKK activation only in lines or tumors with such mutations. In other words, CARD11 mutations may explain NF-kappaB activation in only 10% of ABC-DLBCL cases. […] This process has been termed 'chronic active BCR signaling' (CABS). The goal of this screen is to find small-molecule inhibitors of the CABS pathway found in ABC-DLBCL lines using a cell-based assay that measures IkappaBalpa stability, which has already been extensively validated in the OCI-Ly3 line (PubChem AID:445; REF: 4). […] Hits from the primary screen were tested in this orthogonal secondary assay. NIH Molecular Libraries Probe Production Network [MLPCN] NIH Chemical Genomics Center [NCGC] MLPCN Grant: R03 DA031086 PI Name: Dr. R. Eric Davis
The IkB-Photinus/Renilla reporter assay differs from the primary assay in that the reporters are constitutively expressed, and based on luciferases that are different from the click beetle luciferases and each other. These differences should help to eliminate artifactual sources of activity specific to the primary assay. This assay uses the Dual-Glo substrate from Promega; extensively validated in a 96-well format, it could be converted to a smaller-well format. All lines needed for the IkB-Photinus/Renilla assay have already been prepared and extensively validated
In the case of `COc1cc2c3cc1Oc1cc(ccc1O)C[C@@H]1c4c(cc(OC)c(O)c4Oc4ccc(cc4)C[C@H]3N(C)CC2)CCN1C`, the Potency was 23.9 µM (active).
The same measure for `COc1cc2c(c(OC)c1OC)-c1ccc(O)cc1[C@@H](NC(C)=O)CC2`: “inactive”.
Turning to `Cc1cc(C)c(C(=O)CN2CCOCC2)c(C)c1`, the Potency result is “inactive”.
The same measure for `COc1ccc(-c2nn(CCC#N)cc2C(=O)Nc2ccc(C(C)=O)cc2)cc1[N+](=O)[O-]`: “inactive”; for `O=c1c2ccccc2[se]n1-c1ccccc1`: 15.1 µM (active); for `C#CCOc1cc(C2C3=C(COC3=O)Nc3cc4c(cc32)OCO4)ccc1OC` (stereo unspecified): “inactive”.
In the case of `CC[C@]12CC[C@H](O)CC1=CCC1C2CC[C@]2(C)C(=O)CCC12` (stereo partly specified), the Potency result is “inactive”.
On to `COc1cc(C2c3cc4c(cc3CC3COC(=O)C32)OCO4)cc(OC)c1OC` (stereo unspecified), for which the Potency result was “inactive”.
`CCCC[C@@H](C)C[C@@H](C)C(=O)N(C)[C@@H](CC(C)C)C(=O)N[C@H](C(=O)N(C)[C@H](C(=O)N1C[C@@H](O)C[C@H]1C(=O)N1C(=O)C=C[C@@H]1C)C(C)C)C(C)OC(C)=O` (stereo partly specified): the Potency is 26.9 µM (active).
For the molecule `CC(C)CCCn1c(O)c(/C=C2/C=CC=N2)c(=O)[nH]c1=O`, the Potency entry is “inactive”.
The same measure for `CCNC(=O)[C@H]1O[C@@H](n2cnc3c(N)ncnc32)[C@H](O)[C@@H]1O`: “inactive”; for `CN1C(=O)CN=C(c2ccc(Cl)cc2)c2cc(Cl)ccc21`: “inactive”.
The same measure for `COc1cc2c(c(OC)c1OC)-c1ccc(O)c(=O)cc1C(NC(C)=O)CC2` (stereo unspecified): “inactive”.
For the molecule `O=C1C(=O)c2cccc3cccc1c23`, the Potency is 26.9 µM (active).
`C/C(=N\N1CCCCC1)c1c(O)[nH]c(=O)[nH]c1=O`: the Potency result is “inactive”.
With `C=CC[C@@H](CC/C=C/C=C/CC/C=C\[C@@H]1CSC([C@@H]2C[C@@H]2C)=N1)OC`, the Potency was 30.1 µM (active).
The same measure for `COc1ccc(Cc2nccc3cc(OC)c(OC)cc23)cc1OC`: “inactive”; for `COc1ccc(C=C2C(=O)N(C)C(=O)N(C)C2=O)cc1COc1ccc(NC(C)=O)cc1`: “inactive”.
The same measure for `CCCCOCCCn1c(N)c(C(=O)OCCOC)c2nc3ccccc3nc21`: “inactive”.
Take `CCc1ccccc1N1C(=O)/C(=C/c2ccc(N3CCN(C)CC3)o2)C(=O)NC1=S`: the Potency result is “inactive”.
For `COc1ccc(C(=O)Oc2cccc3cccnc23)cc1S(=O)(=O)N1CCOCC1`, the Potency entry is “inactive”.
